From PubChem BioAssay (NCI)
Values joined by “and” are separate entries in the source; they are usually repeats but may differ in a detail not shown here. Equal entries are not always repeated. Compounds without any hit were thinned out: in the full panel of roughly 83,000, 20% have a hit.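 Percent growth is the endpoint: 0 to 100 indicates growth inhibition (40 means 60% inhibition), 0 means no net growth, and negative values indicate cell death.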 Values without a mark were called inactive. Active and inactive are the calls of the source. How the source made its calls: active means growth percent below 10; inactive means the rest.

These compounds were tested on MDA-MB-468 breast (assay: NCI-60 one-dose screen, 48 h (100 = growth as untreated, 0 = no growth, -100 = all killed)). Conditions: 10 µM unless noted.

| Structure (SMILES) | growth |
| --- | --- |
| CC1=CC[C@@H]2C(C)(C)[C@@H](O)CC[C@@]2(C)[C@@H]1COc1ccc2ccc(=O)oc2c1 | 42.8% |
| NC(C(=O)O)C(O)c1ccco1 (stereo not given) | 102% |
| COc1ccc2c(c1)C(C)Cc1c(Cl)nc(C)nc1N2C (stereo not given) | 25.8% |
| COc1ccc2nc3cc(Cl)ccc3c(NCCNCC(C)O)c2c1 (stereo not given) | 38.6% |
| c1ccc2cc(C[n+]3ccn(CCCCCCn4cc[n+](Cc5ccc6ccccc6c5)c4)c3)ccc2c1 | 10.1% |
| COc1cc(CNC(=O)CCCC/C=C/C(C)C)ccc1O | 94.6% and 98.5% |
| C=C(C)[C@@H]1CC[C@]2(C(=O)N3CCN(C)CC3)CC[C@]3(C)[C@H](CC[C@@H]4[C@@]5(C)C/C(=C/c6cccnc6)C(=O)C(C)(C)[C@@H]5CC[C@]43C)[C@@H]12 | 51.5% |
| N#CC1=C(N)Oc2c(ccc3ccccc23)C1c1cc(=O)oc2ccc(Cl)cc12 (stereo not given) | 62% |
| CS(=O)(=O)c1ccc(-c2nc3cc(Cl)ccc3n2CC(=O)NO)cc1 | 96% |
| CCOC(=O)c1c(NC(=O)c2ccc(C(F)(F)F)cc2)sc2c3c(ccc12)OCN(C)C3 | -76.9% (active) |
| O=[N+]([O-])c1ccc2c(c1)S(=O)c1cc([N+](=O)[O-])ccc1N2 | 94.8% |
| Cc1nn(-c2ccccc2)c2nc3c(nc12)C(=O)CCC3 | 88.3% |
| COc1cc(/C=C2\C(=O)Nc3cc(C)c(O)cc32)cc(OC)c1OC | 29.3% |
| O=C(O)c1ccc2cccnc2c1O | -31.1% (active) |
| CC12CCC3C(CCC4CC(O)CCC43C)C1C/C(=C/O)C(=O)O2 (stereo not given) | 108% |
| Cn1c(=O)c2[nH]c(NN)nc2n(C)c1=O | 122% |
| O=C1C=CC(=O)N1c1ccc(O)cc1 | 88.9% |
| CCN(CC)CCOc1ccc(/C(=C(\C)Cc2ccc(OC)cc2)c2ccc(OC(=O)NCc3ccccc3)cc2)cc1 | 43.3% |
| CS(=O)(=O)c1ccc(Nc2nc(N[C@H]3CCCC[C@H]3N)nc3cc[nH]c(=O)c23)cc1 | -75.2% (active) |
| COc1ccc(CNc2c3ccccc3nc3ccccc23)cc1 | 27.1% |

| Structure (SMILES) | growth |
| --- | --- |
| CCOc1cc(C(C)(C)C)ccc1C1=N[C@H](c2ccc(Cl)cc2)[C@H](c2ccc(Cl)cc2)N1C(=O)N1CCN(CC#Cc2cccc3c2CN([C@@H]2CCC(=O)NC2=O)C3=O)CC1 | -21.9% (active) |
| C/C(Cc1ccc(Cl)cc1)=C(\c1ccc(O)cc1)c1ccc(Cl)cc1 | 101% |
| CCOC(=O)c1c(C)[nH]c(C(=O)CCC(=O)OC)c1C | 114% |
| CCCCCCCN(CCCCCCC)C(=N)c1ccc(OC)c2ccccc12 | -85% (active) |
| Cc1ccccc1CNc1ncnc2[nH]ncc12 | 87.7% |
| Cc1ccc(-c2c3c(N)c4c(nc3nc3c2c(C)nn3-c2ccccc2)CCC4)cc1 | 53% |
| CN(C)CCCn1c(=O)c2ccccc2c2ccccc21 | 66% |
| COc1cc(/C=C/C(=O)c2ccc(-n3cc(CN4CCN(c5cc6c(cc5F)c(=O)c(C(=O)O)cn6C5CC5)CC4)nn3)cc2)ccc1O | 64.8% |
| Fc1cccc(CNc2c3ccccc3nc3ccccc23)c1F | 22% |
| Clc1ccccc1-c1nc(Nc2nc3ccccc3s2)nc(C(Cl)(Cl)Cl)n1 | -24.6% (active) |
| c1ccc(Cn2cnc3ccc(-c4nc(-c5ccc6c(c5)ncn6C5CCCCC5)cn5ccnc45)cc32)cc1 | -35.7% (active) |
| CCOC(=O)c1c(Cl)c2c(n1Cc1cccc(OC)c1)-c1oncc1CC2 | 11.1% |
| CCN(CC)CCNc1ccc(C)c2sc3cc(Cl)ccc3c(=O)c12 | 14.4% |
| COc1ccc(C(=O)C2C(C#N)C(C#N)C3C=Cc4ccccc4N32)cc1 (stereo not given) | 16.5% |
| CC(C)(C)c1ccc(C(O)CCCN2CCC(C(O)(c3ccccc3)c3ccccc3)CC2)cc1 (stereo not given) | -97.1% (active) |
| Cc1ccc(/C=C/c2c(C(=O)/C=C/c3ccc(Cl)cc3)c(C)nc3ccccc23)cc1 | -23.3% (active) |
| O=C1c2c(c3c4cccnc4[nH]c3c3ccc4ccccc4c23)C(=O)N1O | 45.5% |
| CSc1ccc(-c2ccccc(=O)c2O)cc1 | 11.5% |
| COc1ccc(NC(N)=NCCCOc2ccc(F)cc2)cc1 | 66.2% |
| COc1cc2oc(-c3cccc(NC(=O)c4ccccc4)c3)cc(=O)c2c(OC)c1OC | 84.2% |
